Several values for one entry are separate records, joined by “and”; a condition that tells them apart may be missing. Equal values may be shown once. The campaign covered roughly 5,500 compounds. About 2,000 (36%) were called active. Roughly 18% stayed inconclusive and do not appear here. Rule as the data show it: active = normalized growth mostly below about 0.91 (no sharp cut-off); inconclusive = no clear call, values can overlap the other calls; inactive = mostly above about 0.92. The list shows a part of the results.
Assay: chemical genetic growth profiling, strain panel (AID 1159580);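 also: tested at 20 µM; growth read once vehicle control cultures reached saturation at 30 °C; 1 = growth at the plate median or of vehicle wells; lower values mean less growth of the strain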
Conditions: S. cerevisiae deletion strains, growth OD

Measured: normalized growth

Cc1cc2cc3c(C)cc(=O)oc3c(C)c2o1
inactive: locus YAL013W, strain DEP1, stronger effect = lower value 0.965 | locus YAL021C, strain ccr4, stronger effect = lower value 0.992 | locus YAL026C, strain drs2, stronger effect = lower value 0.949 | locus YAL030W, strain snc1, stronger effect = lower value 1.01 | locus YBL061C, strain skt5, stronger effect = lower value 0.997 | locus YBR009C, strain hhf1, stronger effect = lower value 0.937 | locus YBR021W, strain FUR4, stronger effect = lower value 1 | locus YBR023C, strain chs3, stronger effect = lower value 0.968 | locus YBR171W, strain sec66, stronger effect = lower value 0.959 | locus YBR229C, strain ROT2, stronger effect = lower value 0.967 | locus YBR231C, strain swc5, stronger effect = lower value 0.993 | locus YBR279W, strain paf1, stronger effect = lower value 0.949 | locus YCL011C, strain gbp2, stronger effect = lower value 0.955 | locus YCL016C, strain dcc1, stronger effect = lower value 0.939 | locus YCL029C, strain bik1, stronger effect = lower value 0.958 | locus YCL061C, strain MRC1, stronger effect = lower value 1 | locus YCL069W, strain vba3, stronger effect = lower value 0.955 | locus YCR088W, strain abp1, stronger effect = lower value 0.987 | locus YDL005C, strain med2, stronger effect = lower value 0.993 | locus YDL035C, strain GPR1, stronger effect = lower value 0.92 | locus YDL040C, strain nat1, stronger effect = lower value 1 | locus YDL074C, strain BRE1, stronger effect = lower value 0.832 | locus YDL101C, strain DUN1, stronger effect = lower value 0.933 | locus YDL134C, strain PPH21, stronger effect = lower value 0.951 | locus YDL185W, strain tfp1, stronger effect = lower value 0.958 | locus YDL192W, strain arf1, stronger effect = lower value 0.966 | locus YDR001C, strain nth1, stronger effect = lower value 0.984 | locus YDR069C, strain doa4, stronger effect = lower value 1.02 | locus YDR101C, strain arx1, stronger effect = lower value 0.951 | locus YDR137W, strain rgp1, stronger effect = lower value 1.03 | locus YDR150W, strain NUM1, stronger effect = lower value 0.993 | locus YDR159W, strain sac3, stronger effect = lower value 0.996 | locus YDR162C, strain NBP2, stronger effect = lower value 0.956 | locus YDR297W, strain sur2, stronger effect = lower value 1.01 | locus YDR318W, strain mcm21, stronger effect = lower value 0.94 | locus YDR334W, strain swr1, stronger effect = lower value 1 | locus YDR335W, strain msn5, stronger effect = lower value 1 | locus YDR388W, stronger effect = lower value 0.956 | locus YDR392W, strain spt3, stronger effect = lower value 0.875 | locus YDR502C, strain sam2, stronger effect = lower value 0.957 | locus YEL003W, strain gim4, stronger effect = lower value 0.972 | locus YEL037C, strain rad23, stronger effect = lower value 0.949 | locus YEL061C, strain CIN8 (second series), stronger effect = lower value 0.989 | locus YEL061C, strain CIN8, stronger effect = lower value 0.98 | locus YER015W, strain faa2, stronger effect = lower value 0.981 | locus YER016W, strain bim1, stronger effect = lower value 1 | locus YER110C, stronger effect = lower value 0.969 | locus YER111C, strain swi4, stronger effect = lower value 0.991 | locus YER155C, strain BEM2 (second series), stronger effect = lower value 0.926 | locus YER155C, strain BEM2, stronger effect = lower value 0.982 | locus YER167W, strain BCK2, stronger effect = lower value 0.975 | locus YFR010W, strain ubp6, stronger effect = lower value 0.965 | locus YGL078C, strain dbp3, stronger effect = lower value 0.982 | locus YGL086W, strain mad1, stronger effect = lower value 0.973 | locus YGL167C, strain pmr1, stronger effect = lower value 1.01 | locus YGL173C, strain kem1, stronger effect = lower value 0.997 | locus YGL227W, strain vid30, stronger effect = lower value 0.999 | locus YGL240W, strain doc1, stronger effect = lower value 0.98 | locus YGL248W, strain PDE1, stronger effect = lower value 0.929 | locus YGL253W, strain hxk2, stronger effect = lower value 0.953 | locus YGR078C, strain PAC10, stronger effect = lower value 0.879 | locus YGR135W, strain pre9, stronger effect = lower value 0.905 | locus YGR229C, strain SMI1, stronger effect = lower value 0.867 | locus YGR252W, strain gcn5, stronger effect = lower value 0.917 | locus YHR013C, strain ard1, stronger effect = lower value 0.877 | locus YHR027C, strain rpn1, stronger effect = lower value 1 | locus YHR079C, strain IRE1 (second series), stronger effect = lower value 0.981 | locus YHR079C, strain IRE1, stronger effect = lower value 0.948 | locus YHR094C, strain hxt1, stronger effect = lower value 0.992 | locus YHR129C, strain ARP1, stronger effect = lower value 0.967 | locus YHR142W, strain chs7, stronger effect = lower value 0.944 | locus YHR200W, strain rpn10, stronger effect = lower value 0.941 | locus YIL066C, strain RNR3, stronger effect = lower value 0.918 | locus YIL073C, strain SPO22, stronger effect = lower value 0.888 | locus YIL125W, strain kgd1, stronger effect = lower value 1 | locus YIR030C, strain dcg1, stronger effect = lower value 0.988 | locus YJL092W, strain hpr5, stronger effect = lower value 0.978 | locus YJL095W, strain BCK1 (second series), stronger effect = lower value 0.988 | locus YJL115W, strain asf1, stronger effect = lower value 0.991 | locus YJL129C, strain trk1, stronger effect = lower value 1.02 | locus YJL134W, strain LCB3, stronger effect = lower value 0.977 | locus YJL154C, strain vps35, stronger effect = lower value 0.99 | locus YJL164C, strain tpk1, stronger effect = lower value 0.95 | locus YJL166W, strain qcr8, stronger effect = lower value 0.989 | locus YJL187C, strain SWE1 (second series), stronger effect = lower value 0.91 | locus YJR043C, strain POL32, stronger effect = lower value 0.89 | locus YJR066W, strain TOR1, stronger effect = lower value 0.89 | locus YJR075W, strain HOC1, stronger effect = lower value 0.946
0.752 (active) and 0.891 (inactive): locus YJL095W, strain BCK1, stronger effect = lower value
active: locus YDR195W, strain ref2 1.28 [resistant]
0.908 (active) and 0.94 (inactive): locus YHR030C, strain SLT2, stronger effect = lower value
